# Compound activity (PubChem BioAssay)
# E coli growth-1: E. coli growth inhibition; Escherichia coli growth, OD600, 23 h; hits give low values; OD600 absorbance (concentration not given with the values); 0.21% of 330,000 active; AID 1053175;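 active means OD600 absorbance below the run mean of sample wells minus 3.6 SD, in any replicate, cut at about 0.56 in these data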
# E coli growth-2: reduces bacterial viability in AddAB counter-screen. E. coli V3065 growth, OD600 absorbance, 18 h. inhibition, % at 11.9 µM. 0.27% of 330,000 active;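 active means inhibition above the campaign's mean inhibition across all tested compounds plus 3 SD, cut at about 9.9% in these data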;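 further: uninfected addAB+ strain grown without phage in ampicillin broth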
# AddAB inh: less growth of phage-infected E. coli with AddAB; E. coli expressing H. pylori AddAB, absorbance growth; 0.29% of 330,000 active; inhibition, % at 11.9 µM; in the data active means inhibition above about 12%
# Tat transport: E. coli Tat transport inhibition; inhibition, % at 10 µM; AID 488895; E. coli MC4100 TorA-mCherry Tat export, fluorescence; 0.036% of 340,000 active;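 active means mean replicate inhibition at least 50% and at least half of replicates individually reaching 50%; inconclusive means only one of the two criteria met; inactive means neither criterion met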;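 further: exported cargo escapes ClpAP degradation while cytoplasmic cargo is degraded and loses fluorescence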
# phage Ecoli inh: E. coli growth loss with phage present; growth absorbance; inhibition, % at 11.9 µM; 0.26% of 360,000 active; AID 651602; in the data active means inhibition above about 11%
# AddAB conf: growth loss of T4-infected E. coli expressing H. pylori AddAB, confirmed. AID 488942. 64% of 880 active. E. coli V3065 expressing H. pylori AddAB, T4 phage, OD; T4 phage with gene 2 nonsense mutations. shares compounds with AddAB inh. inhibition, % at 11.9 µM;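 active means mean inhibition above a set limit taken from the earlier primary screen, cut at about 13% in these data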;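 further: higher means less bacterial growth since AddAB block lets phage replicate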
# RecBCD counter: counter-screen: growth loss of RecBCD+ E. coli with mutant T4 phage; shares compounds with AddAB inh; E. coli V66 + mutant T4 phage, OD growth; inhibition, % at 11.9 µM; 73% of 880 active; AID 488955;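 active means mean inhibition above the mean of solvent-only control wells plus 3 SD, cut at about 4% in these data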;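 further: optical density read after an 18 h incubation at 37 °C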
# bact viab count: reduces bacterial viability, AddAB inhibitor counter-screen. 35% of 880 active. shares compounds with AddAB inh. inhibition, % at 11.9 µM. absorbance (AddAB counterscreen); in the data active means inhibition above about 25%
# Hits are given with their value; – = inactive; ? = inconclusive; · = no result given. A selection: hits, their analogues and other compounds. The true share with any hit is near 0.5%.
SMILES,E coli growth-1,E coli growth-2,AddAB inh,Tat transport,phage Ecoli inh,AddAB conf,RecBCD counter,bact viab count
CCOc1ccc(Cc2onc3c2C(=O)CCC3)cc1OCC,–,97,99,–,–,–,–,–
Cc1[nH]n(-c2ccccc2)c(=O)c1C(=O)c1ccc(Cl)cc1,–,96,97,–,–,–,–,–
COc1ccccc1NC(=O)c1ccc([N+](=O)[O-])o1,0.494,23.9,30.3,·,–,98.0,13.5,43.2
COc1ccc(OC2C=CC(c3ccccc3)OC2CON=C(C)CCC(=O)OCC2OC(c3ccccc3)C=CC2Oc2ccc(OC)cc2)cc1 (configuration not stated),–,·,·,·,·,·,·,·
CCOC(=O)/C=C/C(=O)OCC(=O)Nc1cccc(Cl)c1Cl,–,76,97,–,–,–,–,–
CCCS(=O)(=O)c1c(S(=O)(=O)CCC)c2c(C)cccn2c1C(=O)N/N=C/c1cc(O)cc(O)c1,·,–,14,–,–,–,6.0,–
Cc1cc(C(=O)NNC(=O)CCCOc2ccccc2)c(C)o1,–,–,–,–,–,·,·,·
O=C(CSc1ccsc1[N+](=O)[O-])NCc1ccco1,–,21,30,–,–,52,5.0,26
COc1cccc(NC(=S)Nc2ccc(F)cc2)c1,–,–,–,–,–,·,·,·
Cc1cc(C(=O)OC2C(C)NS(=O)(=O)C3CC4C=C[C@]23O4)cc([N+](=O)[O-])c1 (some centres not stated),–,·,·,·,·,·,·,·
O=C(NNC(=O)c1cc(Br)ccc1O)c1csc(N2CCOCC2)n1,·,33,37,–,·,27,27,27
Oc1ccc2ccccc2c1C=NNc1nnc(-c2ncc[nH]2)c2ccccc12,–,·,·,·,·,·,·,·
COC(=O)c1cc(C(=O)OCC(=O)N(C)C2CCS(=O)(=O)C2)cc([N+](=O)[O-])c1 (configuration not stated),–,12,22,–,–,–,–,–
CCCc1[nH]nc2c1C1(C(=O)N(CC)c3ccccc31)C(C#N)=C(N)O2 (configuration not stated),–,26,17,–,·,–,–,–
NC(=S)Cc1ccc(Cl)cc1Cl,–,–,–,–,–,·,·,·
O=C1NCCCc2c1oc1ccc(O)cc21,–,98.5,100.2,–,–,–,–,–
Oc1c(Cl)cc(Cl)cc1Sc1cc(Cl)cc(Cl)c1O,·,16,15,·,·,–,15,–
COc1ccc(OCC(O)CNc2ccc(Br)cc2)cc1 (configuration not stated),–,–,12,–,–,13,9.3,–
COC(=O)c1cc(S(=O)(=O)NCc2ccc(F)cc2)cn1C,–,–,15,–,–,–,–,–
CN(Cc1ccccc1)C(=O)COC(=O)C1=NNC(=O)CC1,–,–,–,–,–,·,·,·
c1ccc2nc(-c3ccc(N4CCOCC4)cc3)ccc2c1,–,43,40,–,–,–,–,–
CCOc1ccc(N2CC(C(=O)NCCN3C(=O)S/C(=C\c4ccc(OC)cc4)C3=O)CC2=O)cc1 (configuration not stated),–,–,–,–,–,·,·,·
O=C(Nc1cccc(Cl)c1)Nc1cccc(Cl)c1,–,–,–,–,–,·,·,·
CCc1cc(OCCN(C)C)ccc1Cl,–,–,–,–,–,·,·,·
O=C(NN=C/C(Cl)=C\c1ccccc1)c1ccco1,–,·,·,·,·,·,·,·
C[C@H]1c2cccc(O)c2C(O)=C2C(=O)[C@]3(O)C(O)=C(C(N)=O)C(=O)[C@@H](N(C)C)C3[C@@H](O)C21 (some centres not stated),·,100.2,99.0,146.4,101.4,99.3,98.5,99.5
Cc1cccc(-c2cc(=O)c(C(=O)O)cn2-c2ccc(F)cc2F)c1,–,–,–,–,–,·,·,·
CCOC(=O)c1cn(CC)c2cc(N3CCOCC3)c(F)cc2c1=O,0.535,52.7,58.3,–,–,70.4,–,–
O=C(Cn1cc(C(=O)c2ccco2)c2ccccc21)Nc1ccccc1,–,16,17,–,–,–,11,–
Cc1cc(/C=N/n2c(COc3ccccc3)nc3ccccc3c2=O)c(O)c([N+](=O)[O-])c1,·,13,15,–,–,–,14,–
